Experimental data: PubChem BioAssay (EPA / NIEHS)
“And” between values parts separate entries of the source, which are not always exact repeats. Identical values can stand only once. Results filed as inconclusive are left out. Where a structure was tested more than once in an assay, its records may differ in their call. The source made the active and inactive calls. The calls were made as follows, unless noted: active = hit-call score of the fitted dose curve at least 0.9, where 1 is the maximum; inactive = score below 0.9. Peptide text beside a SMILES is read from it.

read-out: Vascular cell adhesion molecule 1 (VCAM1), VCAM1 (gene 7412); test: BSK_MyoF_VCAM1: BioMAP Diversity Plus: MyoF Assay for Vascular cell adhesion molecule 1 (VCAM1) Biomarker Activity (AID 2284231); settings: primary human lung fibroblasts
Outline: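 Steps: fibroblasts from human lung exposed to compound; biomarker quantified by ELISA at 24 h; values analysed for upward change over the DMSO baseline.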

Compound | outcome | AC50
CCOC(=O)C1=NOC(c2ccccc2)(c2ccccc2)C1 | inactive | 
CC1(C)CC(O)CC(C)(C)N1[O] | inactive | 
CC(C)CCCCCOC(=O)CS | inactive | 
CCCCCCC=O | inactive | 
CCOC(=O)/C=C\C(=O)OCC | inactive | 
CCOC(=O)C1=NN(c2ccc(Cl)cc2Cl)C(C)(C(=O)OCC)C1 (configuration not stated) | inactive | 
C=CCCCCCCCCC=O | inactive | 
CC=C(C)C=CC=C(C)C | inactive | 
CC/C=C\C/C=C\C/C=C\CCCCCCCC(=O)OC |  | 11.1 µM (active)

system: not listed separately; test: CCTE_Mundy_HCI_Cortical_NOG_BPCount: CCTE's Neurite Outgrowth Assay in rat cortical cells for Branch Point Count, Mundy Lab (AID 2284237); settings: not given
Outline: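 Measured 50.33 h after dosing, this morphology endpoint uses rat primary cortical cultures labelled for betaIII-tubulin. Branch points are quantified by high-content imaging, with DMSO as negative control and baseline.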

Compound | outcome
CCCCNS(=O)(=O)c1ccccc1 | inactive
Cc1c(C(=O)c2c[nH]n(C)c2=O)ccc(S(C)(=O)=O)c1C1=NOCC1 | inactive
Cc1noc(NS(=O)(=O)c2ccc(N)cc2)c1C | inactive
COC(=O)[C@H](Cc1ccccc1)NC(=O)[C@@H](N)CC(=O)O (H-Asp-Phe-OMe) | inactive

read-out: Collagen I, COL1A1 (gene 1277); test: BSK_MyoF_CollagenI: BioMAP Diversity Plus: MyoF Assay for Collagen I Biomarker Activity (AID 2284238); settings: primary human lung fibroblasts
Outline: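 Multiplexed primary human lung fibroblast system; Collagen I measured by ELISA at 24 h post-dose. Increases are referenced to DMSO.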

Compound | outcome | AC50
CCCCCCOC(=O)CCCCC(=O)OCCCCCC | inactive | 
CCCCCCC=O | inactive | 
CCOC(=O)C1=NN(c2ccc(Cl)cc2Cl)C(C)(C(=O)OCC)C1 (configuration not stated) | inactive | 
C=CC(=O)OCCCCCCOC(=O)C=C |  | 34.4 µM (active)
CC(c1cc(C(C)(C)C)cc(C(C)(C)C)c1O)c1cc(C(C)(C)C)cc(C(C)(C)C)c1O | inactive | 
CCc1cccc(C)c1N(C(=O)CS(=O)(=O)O)C(C)COC (configuration not stated) | inactive | 
COc1ccc(C(=O)/C(Br)=C\C(=O)O)cc1 | inactive | 
CC(Cl)COP(=O)(OCC(C)Cl)OCC(C)Cl (configuration not stated) | inactive | 
C[N+](C)(C)CCCNS(=O)(=O)C(F)(F)C(F)(F)C(F)(F)C(F)(F)C(F)(F)C(F)(F)C(F)(F)C(F)(F)F |  | 48.6 µM (active) and 48.1 µM (active)

read-out: Collagen III, COL3A1 (gene 1281); test: BSK_MyoF_CollagenIII: BioMAP Diversity Plus: MyoF Assay for Collagen III Biomarker Activity (AID 2284239); settings: primary human lung fibroblasts
Outline: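 Compounds are added to primary human lung fibroblasts and left for 24 hours. Collagen III is then quantified by ELISA. Analysis takes DMSO as baseline and fits increases in signal.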

Compound | outcome | AC50
CCOC(=O)C1=NOC(c2ccccc2)(c2ccccc2)C1 | inactive | 
CC1(C)CC(O)CC(C)(C)N1[O] | inactive | 
CCCCCCOC(=O)CCCCC(=O)OCCCCCC | inactive | 
C=CC(=O)OCC(C)OCC(C)OCC(C)OC(=O)C=C (configuration not stated) |  | 30.9 µM (active)
CC(C)CCCCCOC(=O)CS | inactive | 
CCCCCCC=O | inactive | 
CCCCCCCCC(CO)CCCCCC (configuration not stated) | inactive | 
CCCCCCCO | inactive | 
CCOC(=O)/C=C\C(=O)OCC | inactive | 
CCOC(=O)C1=NN(c2ccc(Cl)cc2Cl)C(C)(C(=O)OCC)C1 (configuration not stated) | inactive | 
Fc1ccc(Br)cc1 | inactive | 
C=CC(=O)OCCCCCCOC(=O)C=C |  | 25.7 µM (active)
C=CCCCCCCCCC=O | inactive | 
CC(c1cc(C(C)(C)C)cc(C(C)(C)C)c1O)c1cc(C(C)(C)C)cc(C(C)(C)C)c1O | inactive | 
CCc1cccc(C)c1N(C(=O)CS(=O)(=O)O)C(C)COC (configuration not stated) | inactive | 
CCN1CN(CC)CN(CC)C1 | inactive | 
COc1ccc(C(=O)/C(Br)=C\C(=O)O)cc1 | inactive | 20 µM (active)
CC=C(C)C=CC=C(C)C | inactive | 
CC/C=C\C/C=C\C/C=C\CCCCCCCC(=O)OC |  | 10.6 µM (active)
CC(Cl)COP(=O)(OCC(C)Cl)OCC(C)Cl (configuration not stated) | inactive | 
O=C(O)C(F)(F)C(F)(F)C(F)(F)C(F)(F)C(=O)O | inactive | 
C[N+](C)(C)CCCNS(=O)(=O)C(F)(F)C(F)(F)C(F)(F)C(F)(F)C(F)(F)C(F)(F)C(F)(F)C(F)(F)F |  | 48.8 µM (active) and 50.1 µM (active)

system: not listed separately; test: CCTE_Mundy_HCI_hNP1_Casp3_7: CCTE's Caspase-Glo 3/7 Assay in human neuroprogenitor cells for Apoptosis, Mundy Lab (AID 2284240); settings: not given
Outline: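 Apoptosis is scored by activated caspase-3/7 luminescence in WA09-derived neural progenitor cells, measured 26.5 h after chemical dosing. Values represent gain of signal relative to DMSO vehicle.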

Compound | outcome
CCCCNS(=O)(=O)c1ccccc1 | inactive
Cc1c(C(=O)c2c[nH]n(C)c2=O)ccc(S(C)(=O)=O)c1C1=NOCC1 | inactive
Cc1noc(NS(=O)(=O)c2ccc(N)cc2)c1C | inactive
O=C(O)C(F)(F)C(F)(F)C(F)(F)C(F)(F)C(=O)O | inactive
COC(=O)[C@H](Cc1ccccc1)NC(=O)[C@@H](N)CC(=O)O (H-Asp-Phe-OMe) | inactive

system: not listed separately; test: CCTE_Mundy_HCI_hNP1_CellTiter: CCTE's Cell Titer-Glo 2 Assay in human neuroprogenitor cells for Viability, Mundy Lab (AID 2284241; active = hit-call score of the fitted dose curve at least 0.9, where 1 is the maximum); settings: not given
Outline: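 Human neural progenitor cells (hNP1, WA09-derived) were plated on poly-L-ornithine/laminin and grown 40 to 44 hours at 37 °C, 5% CO2 before chemical addition. Twenty-four hours later, ATP was measured by CellTiter-Glo luminescence; loss of signal versus DMSO indicates reduced viability.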

Compound | outcome
CCCCNS(=O)(=O)c1ccccc1 | inactive
Cc1c(C(=O)c2c[nH]n(C)c2=O)ccc(S(C)(=O)=O)c1C1=NOCC1 | inactive
Cc1noc(NS(=O)(=O)c2ccc(N)cc2)c1C | inactive
O=C(O)C(F)(F)C(F)(F)C(F)(F)C(F)(F)C(=O)O | inactive
COC(=O)[C@H](Cc1ccccc1)NC(=O)[C@@H](N)CC(=O)O (H-Asp-Phe-OMe) | inactive

read-out: Interleukin 17F (IL17F), IL17F (gene 112744); test: BSK_BT_xIL17F: BioMAP Diversity Plus: BT Assay for Interleukin 17F (IL17F) Biomarker Activity (AID 2284243); settings: primary human B cells with PBMC
Outline: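 Measures secreted IL-17F from a human B cell plus PBMC co-culture at 24 h post-dose by Luminex xMAP, with DMSO defining baseline activity.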

Compound | outcome | AC50
CCOC(=O)C1=NOC(c2ccccc2)(c2ccccc2)C1 | inactive | 
CC1(C)CC(O)CC(C)(C)N1[O] | inactive | 
CCCCCCOC(=O)CCCCC(=O)OCCCCCC | inactive | 
C=CC(=O)OCC(C)OCC(C)OCC(C)OC(=O)C=C (configuration not stated) |  | 7.15 µM (active)
CC(C)CCCCCOC(=O)CS | inactive | 
CCCCCCC=O | inactive | 
CCCCCCCCC(CO)CCCCCC (configuration not stated) | inactive | 
CCCCCCCO | inactive | 
CCOC(=O)/C=C\C(=O)OCC | inactive | 
CCOC(=O)C1=NN(c2ccc(Cl)cc2Cl)C(C)(C(=O)OCC)C1 (configuration not stated) | inactive | 
Fc1ccc(Br)cc1 | inactive | 
C=CC(=O)OCCCCCCOC(=O)C=C |  | 9.47 µM (active)
C=CCCCCCCCCC=O | inactive | 
CC(c1cc(C(C)(C)C)cc(C(C)(C)C)c1O)c1cc(C(C)(C)C)cc(C(C)(C)C)c1O |  | 18.1 µM (active)
CCc1cccc(C)c1N(C(=O)CS(=O)(=O)O)C(C)COC (configuration not stated) | inactive | 
CCN1CN(CC)CN(CC)C1 | inactive | 
COc1ccc(C(=O)/C(Br)=C\C(=O)O)cc1 |  | 26.5 µM (active) and 30.2 µM (active)
CC=C(C)C=CC=C(C)C |  | 24.9 µM (active)
CC/C=C\C/C=C\C/C=C\CCCCCCCC(=O)OC |  | 15.2 µM (active)
CC(Cl)COP(=O)(OCC(C)Cl)OCC(C)Cl (configuration not stated) | inactive | 
O=C(O)C(F)(F)C(F)(F)C(F)(F)C(F)(F)C(=O)O | inactive | 
C[N+](C)(C)CCCNS(=O)(=O)C(F)(F)C(F)(F)C(F)(F)C(F)(F)C(F)(F)C(F)(F)C(F)(F)C(F)(F)F |  | 22.5 µM (active) and 21.6 µM (active)
